The whole screen tested about 39,000 compounds, of which about 3,300 (8.5%) were called active. Many of the other results were omitted from the sample, so actives are more common in it than they were.

In the assay the test system is HepG2. Kind of assay: cytotoxicity call (relative viability < 0.9). Conditions: 10 µM.
With `C[C@@H]1CN([C@H](C)CO)S(=O)(=O)c2ccc(Br)cc2O[C@H]1CN(C)C(=O)c1cnccn1`, the cytotoxicity call is “inactive”.

In the case of `C[C@@H]1CN([C@H](C)CO)C(=O)Cc2cc(NS(=O)(=O)c3ccc(Cl)cc3)ccc2O[C@H]1CN(C)Cc1ccc(Oc2ccccc2)cc1`, the cytotoxicity call is “active”.

Consider `C=CCOC(=O)[C@H]1[C@@H]2C(=O)O[C@@H](c3ccccc3)[C@@H](c3ccccc3)N2[C@@H](c2ccc(OCCOC(=O)[C@@H]3C[C@@H]4C(=O)N5CCC[C@H]5C(=O)N4[C@@H]3c3cccc(OCCO)c3)cc2)[C@]12C(=O)Nc1ccc(I)cc12`, for which the cytotoxicity call was “inactive”.

On to `O=c1c(O)c(-c2ccc(O)c(O)c2)oc2c(O[C@@H]3O[C@H](CO)[C@H](O)[C@@H](O)[C@H]3O)c(O)cc(O)c12`, for which the cytotoxicity call was “active”.

As to `Cc1noc(C)c1S(=O)(=O)Nc1ccc2c(c1)CC(=O)N([C@@H](C)CO)C[C@H](C)[C@@H](CN(C)Cc1ccc(C(=O)O)cc1)O2`, the cytotoxicity call was “inactive”.

On to `O=C(C[C@H]1C[C@H]2c3cc(NC(=O)Nc4ccc(C(F)(F)F)cc4)ccc3O[C@H]2[C@H](CO)O1)NCCc1ccccc1`, for which the cytotoxicity call is “inactive”.

Take `C[C@@H]1CN([C@@H](C)CO)C(=O)Cc2cc(NC(=O)Nc3ccc(C(F)(F)F)cc3)ccc2O[C@@H]1CN(C)Cc1ccccc1`: the cytotoxicity call was “active”.

With `C[C@@H]1CN([C@@H](C)CO)C(=O)c2c(c3ccccc3n2C)-c2ccccc2CO[C@H]1CN(C)S(C)(=O)=O`, the cytotoxicity call is “inactive”.

As to `C[C@@H]1CN([C@H](C)CO)C(=O)c2cc(NS(=O)(=O)c3cn(C)cn3)ccc2O[C@@H]1CN(C)C(=O)Nc1ccccc1`, the cytotoxicity call was “inactive”.

Take `COc1cccc(S(=O)(=O)Nc2ccc3c(c2)[C@@H]2C[C@@H](CC(=O)NCc4cccc(F)c4)O[C@H](CO)[C@@H]2O3)c1`: the cytotoxicity call is “inactive”.

As for `Cc1ccc(S[C@]2(C(=O)NCC(C)C)CC(=O)N(Cc3ccccc3)[C@@H]2c2ccc(CO)cc2)cc1`, the cytotoxicity call is “inactive”.

Take `CCC(=O)N[C@@H]1CC[C@@H](CC(=O)OC)O[C@H]1CO`: the cytotoxicity call is “inactive”.

As for `CCCC#Cc1ccc2c(c1)O[C@@H](CN(C)S(=O)(=O)c1cccc(F)c1)[C@@H](C)CN([C@@H](C)CO)S2(=O)=O`, the cytotoxicity call is “inactive”.

With `Cn1cnc([N+](=O)[O-])c1Cl`, the cytotoxicity call is “inactive”.

As for `C[C@@H]1CN([C@@H](C)CO)C(=O)c2cc(NC(=O)Nc3ccc(C(F)(F)F)cc3)ccc2O[C@@H]1CN(C)Cc1ccc(C(F)(F)F)cc1`, the cytotoxicity call was “active”.

On to `C[C@H](CO)N1C[C@H](C)[C@H](CN(C)Cc2ccc(Cl)c(Cl)c2)Oc2c(NS(=O)(=O)c3cccs3)cccc2C1=O`, for which the cytotoxicity call is “inactive”.

With `CC(C)NC(=O)Nc1ccc2c(c1)CC(=O)N([C@@H](C)CO)C[C@H](C)[C@@H](CN(C)Cc1ccc(C(=O)O)cc1)O2`, the cytotoxicity call was “inactive”.

For the compound `C[C@@H]1CCCCO[C@@H](CN(C)Cc2ccc(Cl)c(Cl)c2)[C@H](C)CN([C@@H](C)CO)C(=O)c2cc(NC(=O)CCC(F)(F)F)ccc2O1`, the cytotoxicity call is “inactive”.

With `COCCNC(=O)C[C@@H]1CC[C@H]2[C@@H](COC[C@H](O)CN2S(=O)(=O)c2ccccc2F)O1`, the cytotoxicity call was “inactive”.

Turning to `CNC[C@@H]1Oc2ccc(NC(=O)CCN3CCOCC3)cc2CC(=O)N([C@H](C)CO)C[C@H]1C`, the cytotoxicity call was “inactive”.

With `Cc1ccc(S(=O)(=O)Nc2ccc3c(c2)C(=O)N([C@H](C)CO)C[C@@H](C)[C@@H](CN(C)Cc2ccc(C(F)(F)F)cc2)O3)cc1`, the cytotoxicity call was “active”.

For the compound `Cc1noc(C)c1S(=O)(=O)NC(C)C`, the cytotoxicity call is “inactive”.

In the case of `C[C@@H]1CCCCO[C@H](CN(C)Cc2ccc(Cl)c(Cl)c2)[C@H](C)CN([C@@H](C)CO)C(=O)c2cc(NC(=O)Nc3ccc(C(F)(F)F)cc3)ccc2O1`, the cytotoxicity call was “active”.

As for `O=C(N/N=C/[C@H](O)[C@@H](O)[C@H](O)CO)c1ccccc1O`, the cytotoxicity call was “inactive”.

Regarding `C[C@H]1CN([C@@H](C)CO)C(=O)c2cc(NS(=O)(=O)c3ccc(F)cc3)ccc2O[C@@H]1CN(C)Cc1ccc(Cl)c(Cl)c1`, the cytotoxicity call is “active”.

Consider `C[C@H](CO)N1C[C@H](C)[C@H](CN(C)S(=O)(=O)c2ccccc2)OCCCC[C@H](C)Oc2ccc(NC(=O)Nc3ccc(F)cc3)cc2C1=O`, for which the cytotoxicity call is “inactive”.

Regarding `C[C@@H]1CN([C@@H](C)CO)C(=O)Cc2cc(NC(=O)Nc3ccc4c(c3)OCO4)ccc2O[C@H]1CN(C)Cc1ccc(C(F)(F)F)cc1`, the cytotoxicity call was “inactive”.

On to `C[C@@H]1CN([C@H](C)CO)C(=O)c2c(c3ccccc3n2C)-c2ccccc2CO[C@@H]1CN(C)C(=O)Nc1ccc(F)cc1`, for which the cytotoxicity call is “inactive”.

Take `C[C@H]1CCCCO[C@H](CN(C)C(=O)Nc2ccc(F)cc2)[C@@H](C)CN([C@@H](C)CO)C(=O)c2cc(NC(=O)C3CCCCC3)ccc2O1`: the cytotoxicity call was “inactive”.

As for `CO[C@H]1O[C@H](CO)[C@@H](OC(=O)c2ccc(Br)cc2)[C@@H]2OC(=O)[C@@H](Cc3ccccc3)C/C=C/C[C@H](Cc3ccccc3)C(=O)O[C@@H]12`, the cytotoxicity call was “inactive”.

For `C[C@@H]1CN([C@@H](C)CO)C(=O)c2cccc(NC(=O)Nc3cccc4ccccc34)c2O[C@@H]1CN(C)Cc1ccc(C(=O)Nc2ccccc2N)cc1`, the cytotoxicity call is “inactive”.

`C[C@H]1CN([C@@H](C)CO)C(=O)c2cc(NS(C)(=O)=O)ccc2O[C@H]1CN(C)S(=O)(=O)c1ccc(Cl)cc1`: the cytotoxicity call was “inactive”.

Consider `C[C@@H]1CCCCO[C@H](CN(C)S(=O)(=O)c2ccc(Cl)cc2)[C@@H](C)CN([C@H](C)CO)C(=O)c2cc(NC(=O)Nc3ccc(F)cc3)ccc2O1`, for which the cytotoxicity call was “inactive”.

For `C[C@@H]1CN([C@H](C)CO)C(=O)Cc2cc(NS(=O)(=O)c3ccc(F)cc3)ccc2O[C@@H]1CN(C)Cc1ccc(Oc2ccccc2)cc1`, the cytotoxicity call is “active”.

Consider `COc1ccc(cc1)CN1CC[C@]2(CC1)CN([C@H](CO)c1[nH]c3cc(ccc3c12)OC)C(=O)Nc1ccc(cc1)F`, for which the cytotoxicity call is “active”.

On to `COc1ccc(S(=O)(=O)N(C)C[C@H]2Oc3ccc(N(C)C)cc3CC(=O)N([C@H](C)CO)C[C@H]2C)cc1`, for which the cytotoxicity call was “inactive”.

Turning to `NNC(=O)CN1CCCc2ccccc21`, the cytotoxicity call is “inactive”.

As for `C[C@@H]1CN([C@H](C)CO)C(=O)c2cccc(NS(=O)(=O)c3ccc(Cl)cc3)c2O[C@H]1CN(C)Cc1ccc(Cl)c(Cl)c1`, the cytotoxicity call was “inactive”.

As to `C[C@H](CO)N1C[C@H](C)[C@H](CN(C)Cc2ccc(C(F)(F)F)cc2)Oc2c(NC(=O)CCCCCC(=O)Nc3ccccc3N)cccc2C1=O`, the cytotoxicity call is “inactive”.

For the compound `Cc1ccc(S[C@]2(C(=O)NCCCN(C)C)CC(=O)N(Cc3cc(C(F)(F)F)cc(C(F)(F)F)c3)[C@@H]2c2ccc(CO)cc2)cc1`, the cytotoxicity call is “inactive”.

In the case of `C[C@H](CO)N1C[C@H](C)[C@@H](CN(C)S(=O)(=O)c2cccc(F)c2)Oc2ncc(Br)cc2C1=O`, the cytotoxicity call was “inactive”.

Turning to `C[C@@H]1CN([C@@H](C)CO)C(=O)c2cc(NC(=O)Nc3ccccc3)ccc2O[C@@H]1CN(C)S(C)(=O)=O`, the cytotoxicity call was “inactive”.

Take `C[C@@H]1CCCCO[C@H](CN(C)Cc2ccc(C(F)(F)F)cc2)[C@H](C)CN([C@@H](C)CO)C(=O)c2cc(NC(=O)NC3CCCCC3)ccc2O1`: the cytotoxicity call was “active”.

Regarding `COc1ccccc1S(=O)(=O)N[C@H]1C=C[C@H](CC(=O)N2CCOCC2)O[C@@H]1CO`, the cytotoxicity call is “inactive”.

Take `OCc1cccc(Cn2cncn2)c1`: the cytotoxicity call is “inactive”.

Consider `C[C@@H]1CO[C@]2(O[C@H]3C[C@H]4[C@H]5C[C@H](O[C@H]6O[C@@H](C)[C@@H](O)[C@@H](O[C@@H]7O[C@@H](C)[C@H](O)[C@@H](O)[C@H]7O)[C@@H]6O)[C@H]6C[C@@H](O)CC[C@]6(C)[C@@H]5CC[C@]4(C)[C@H]3[C@@H]2C)[C@@H](O)C1`, for which the cytotoxicity call is “inactive”.

As to `O=C(C[C@H]1CC[C@H]2[C@@H](COC[C@@H](O)CN2S(=O)(=O)c2ccc(Cl)cc2)O1)NCc1ccncn1`, the cytotoxicity call is “inactive”.

For `C[C@H]1CCCCO[C@@H](CN(C)C(=O)Nc2ccc3c(c2)OCO3)[C@@H](C)CN([C@@H](C)CO)C(=O)c2cc(NC(=O)C3CCCCC3)ccc2O1`, the cytotoxicity call was “inactive”.

Regarding `O=C(C[C@H]1C[C@H]2c3cc(NC(=O)Nc4ccc(C(F)(F)F)cc4)ccc3O[C@H]2[C@H](CO)O1)NCc1cc(F)ccc1F`, the cytotoxicity call is “inactive”.

On to `C[C@@H]1CN([C@@H](C)CO)C(=O)c2cc(NS(=O)(=O)c3cn(C)cn3)ccc2O[C@@H](C)CCCCO[C@H]1CN(C)C`, for which the cytotoxicity call was “inactive”.

As to `C[C@@H]1CCCCO[C@@H](CN(C)Cc2ccc3c(c2)OCO3)[C@@H](C)CN([C@H](C)CO)C(=O)c2cc(NC(=O)c3ccccc3)ccc2O1`, the cytotoxicity call is “inactive”.

Regarding `COc1cccc(S(=O)(=O)N2C[C@H](O)COC[C@@H]3O[C@H](CC(=O)NCCCN4CCOCC4)CC[C@H]32)c1`, the cytotoxicity call is “inactive”.

In the case of `CN1C(=O)c2cc(NC(=O)c3ccc(F)cc3)ccc2OC[C@H]2O[C@@H](CC(=O)N3CCOCC3)CC[C@H]21`, the cytotoxicity call is “inactive”.

Take `COC(=O)C[C@H]1CC[C@H]2[C@H](COc3ccc(NS(=O)(=O)c4ccccc4Cl)cc3C(=O)N2C)O1`: the cytotoxicity call is “inactive”.

In the case of `COc1ccc(CN(C)C[C@@H]2Oc3ccc(NC(=O)Nc4ccc(C(F)(F)F)cc4)cc3CC(=O)N([C@@H](C)CO)C[C@@H]2C)cc1`, the cytotoxicity call was “inactive”.

As to `CCOC(=O)[C@H](Cc1c[nH]c2ccccc12)NC(=O)Cn1cc(CN2C(=O)COC[C@H]2c2ccccc2)nn1`, the cytotoxicity call was “active”.

Consider `C[C@@H]1CN([C@@H](C)CO)C(=O)Cc2cc(NC(=O)c3ccncc3)ccc2O[C@@H]1CN(C)Cc1ccncc1`, for which the cytotoxicity call was “inactive”.

With `COc1cc(O)c2c(=O)c(OC)c(-c3ccc(OC)c(OC)c3)oc2c1`, the cytotoxicity call is “inactive”.

Consider `O=C(N[C@H]1CC=CC[C@H](CC(=O)N(CCO)Cc2ccccc2)C(=O)N[C@@H](Cc2ccccc2)COC1=O)OCC1c2ccccc2-c2ccccc21`, for which the cytotoxicity call was “active”.

As to `C[C@@H]1CN([C@@H](C)CO)C(=O)Cc2cc(NC(=O)Nc3ccc(C(F)(F)F)cc3)ccc2O[C@@H]1CN(C)C(=O)Nc1cccc2ccccc12`, the cytotoxicity call was “inactive”.

In the case of `C[C@@H]1CN([C@@H](C)CO)C(=O)c2cccc(NS(=O)(=O)c3ccc(F)cc3)c2O[C@@H]1CN(C)Cc1ccc(Oc2ccccc2)cc1`, the cytotoxicity call was “active”.

As for `NCc1ccccc1-c1ccco1`, the cytotoxicity call was “inactive”.

With `C[C@@H]1CCCCO[C@H](CN(C)Cc2ccc(C(F)(F)F)cc2)[C@@H](C)CN([C@H](C)CO)C(=O)c2cc(NS(=O)(=O)c3ccc(Cl)cc3)ccc2O1`, the cytotoxicity call is “active”.

Turning to `COc1ccc2c3c([nH]c2c1)[C@@H](CO)N(C[C@]13CCN(CCc2ccccc2)CC1)C(=O)CN1CCOCC1`, the cytotoxicity call is “inactive”.

Consider `C[C@H]1CN([C@@H](C)CO)C(=O)Cc2cc(NS(=O)(=O)c3ccccc3)ccc2O[C@H]1CN(C)Cc1ccc2c(c1)OCO2`, for which the cytotoxicity call is “inactive”.

Consider `C[C@@H]1CCCCO[C@H](CN(C)Cc2ccc3c(c2)OCO3)[C@@H](C)CN([C@H](C)CO)C(=O)c2cc(NC(=O)Cc3ccccc3)ccc2O1`, for which the cytotoxicity call was “inactive”.

For the origin of these results see the antibiotic and cytotoxicity screens of Wong et al. (2023).
